The structures appear in SMILES notation. Hit rate of the full screen: of about 2,400 compounds, about 700 (29%) were called active. Only a sample is shown. Values without a mark were called inactive.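 How the source made its calls: active means inhibition of at least 50%; inactive means the rest.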

This test deals with G-protein coupled receptor 183 (Homo sapiens) (UniProt P32249). Briefly: EBI2 antagonist hit retest, beta-arrestin, confirmation, cell-based, single concentration, luminescence, 7a,25-OHC stimulation (AID 651997). The conditions noted are these: 7a,25-OHC antagonism, at 5 µM, active compounds read high.
G-protein coupled receptor 183 (Homo sapiens), sequence (P32249 whole entry, looked up): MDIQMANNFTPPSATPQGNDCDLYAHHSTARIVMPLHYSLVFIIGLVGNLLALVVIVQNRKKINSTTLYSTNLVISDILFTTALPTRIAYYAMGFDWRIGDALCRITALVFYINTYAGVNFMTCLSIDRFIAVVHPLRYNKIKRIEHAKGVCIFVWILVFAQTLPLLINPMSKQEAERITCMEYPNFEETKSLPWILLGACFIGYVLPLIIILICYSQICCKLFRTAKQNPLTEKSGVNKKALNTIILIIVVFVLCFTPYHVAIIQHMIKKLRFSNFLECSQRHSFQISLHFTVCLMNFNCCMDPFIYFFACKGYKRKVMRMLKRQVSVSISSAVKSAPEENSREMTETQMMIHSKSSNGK
With `Cc1ccc(OCC(=O)N2CCN(C(=O)c3cccnc3)CC2)cc1`, the inhibition is 17.6%. On to `COc1ccc(-n2c(Cc3cccn3C)nnc2SCC(=O)Nc2cc(C)cc(C)c2)cc1`, for which the inhibition was 7.81%.

For the molecule `CC1(Cc2ccccc2C#N)C(=O)Nc2ccc(-c3ccc4[nH]ccc4c3)cc21` (stereo not given), the inhibition was 31.6%. Take `Fc1ccc(N2CCN(Cc3cnc(Oc4ccc(Br)cc4)s3)CC2)cc1`: the inhibition was 40.8%.

On to `O=C(NNC(=O)c1ccc2ccccc2c1)c1ccc(Cl)cc1`, for which the inhibition is 26.7%. As for `O=C(NCCCc1ccccc1)C1CCC(=O)N(CCc2ccc(Cl)cc2)C1` (stereo not given), the figure is 41.6%.

For `CCOC(=O)N1CCN(C(=O)CSc2ccc(Cl)cc2)CC1`, the inhibition was 80.2% (active).

In the case of `O=C(COc1ccc(Cl)cc1)N1CCN(c2cccc(C(F)(F)F)c2)CC1`, the inhibition was 68% (active). Turning to `COc1ccc(C(C(=O)NC2CCCCC2)N(C(=O)c2snc(C(N)=O)c2N)c2ccccc2OC)cc1` (stereo not given), the inhibition is 57% (active). As for `CCOC(=O)N1CCN(C(=O)COc2ccc(Cl)cc2C)CC1`, the figure is 30.2%; as for `Cc1ccc(OCCNC(=O)CCNS(=O)(=O)c2ccc(Br)cc2)cc1`, 17.6%.

Turning to `O=C(CCNS(=O)(=O)c1ccccc1)NCCSc1ccc(Br)cc1`, the inhibition was 12.7%. On to `CC(C)Cn1c(N2CCN(C(=O)/C=C/c3ccccc3)CC2)nc2ccccc21`, for which the inhibition is 41.6%. In the case of `Cc1ccc(S(=O)(=O)N2CCN(CC(=O)N/N=C/c3ccc(Br)s3)CC2)cc1`, the inhibition was 41.9%. The figure for `CN1CCc2ccccc2C1Cc1ccccc1NC(=O)c1sc2ccccc2c1Cl` (stereo not given) is 14%; for `Cc1cccc(C)c1-n1nnnc1C(CCc1ccccc1)N1CCN(C/C=C/c2ccccc2)CC1` (stereo not given) it is 8.65%; for `O=c1[nH]c(CN2CCN(S(=O)(=O)c3ccc4c(c3)OCCO4)CC2)nc2sc3c(c12)CCCC3` it is 27.9%.

For the molecule `CCC1Nc2ncnc(N3CCN(c4ccccc4)CC3)c2N(Cc2ccc(Cl)cc2)C1=O` (stereo not given), the inhibition is 86.9% (active). As to `N#CC(=C1CCCC1)c1nc(-c2ccc(Cl)cc2)cs1`, the inhibition is 54.8% (active). Take `Cc1ccc(SCC(=O)N2CCN(c3ccc(F)cc3)CC2)cc1`: the inhibition was 33.8%.

One may read the inhibition as the relative decrease from the control value, in per cent.

The values are drawn from PubChem BioAssay AID651997 (Sanford-Burnham Center for Chemical Genomics, 2013).
